Results filed as inconclusive are left out. Values without a mark were called inactive. Active and inactive are the calls of the source. Calls follow the shape of the dose curve; as a rule, active = well fitted cell-killing curve with a large enough effect in the repeat runs; inconclusive = weak or mixed curves, or effect the other way; inactive = flat fitted curve, though single readings scatter.

The results in this text go back to PubChem BioAssay (Tox21).
% is scaled to controls: 0 for no effect and ±100 for the full control effect; potency is read from the fitted curve at half-maximal effect.

A short description of the assay: qHTS RealTime-Glo MT Cell Viability Assay in HepG2 cells - 40 hour (AID 1224870). Also: nearly all actives have a fitted effect of over 50% in size. The conditions noted are these: RealTime-Glo luminescence; series mostly up to 76.8 µM; activity change, negative = cytotoxic: at the top concentration. The method in brief:
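Real-time viability: cells seeded at 600 per well together with NanoLuc and cell-permeant prosubstrate, compounds added after 5 h incubation. Luminescence tracked at 0, 8, 16, 24, 32 and 40 h of exposure.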
In the case of `Oc1cccc(Nc2ccccc2)c1`, the “activity change, negative = cytotoxic” value was -0.718%.

Turning to `Cc1cc2c(OCC(CNC(C)(C)C)OC(=O)c3ccccc3)cccc2[nH]1` (stereo not drawn), the “activity change, negative = cytotoxic” value is -4.53% [at 35.3 µM].

`CCC1(CO)COCOC1`: the “activity change, negative = cytotoxic” value is 1.22%.

In the case of `CC(C)(C)C(=O)C(=O)O`, the “activity change, negative = cytotoxic” value was 1.62%.

In the case of `CCCCOc1ccc(OCCCN2CCOCC2)cc1`, the “activity change, negative = cytotoxic” value is -7.21% [at 35.3 µM].

Regarding `O=[N+]([O-])c1cc(C2CCCCC2)c(O)c([N+](=O)[O-])c1`, the Potency was 48.9 µM (active).

`C(=C\c1ccccc1)/c1ccccc1`: the “activity change, negative = cytotoxic” value is -1.26%.

As for `Clc1cc(Cl)nc(Cl)n1`, the “activity change, negative = cytotoxic” value is 7.22%.

As to `O=C1NCCN1CCO`, the “activity change, negative = cytotoxic” value is 1.05%.

Take `CCCCCCCCOc1ccc(C(=O)O)cc1`: the “activity change, negative = cytotoxic” value was 6.45%.

Turning to `Oc1c(I)cc(I)c2cccnc12`, the “activity change, negative = cytotoxic” value was -6.99% [at 35.3 µM].

As to `CCOC(=O)c1ccc(I)cc1`, the “activity change, negative = cytotoxic” value was 10.6%.

In the case of `O=C1c2ccccc2C(=O)c2c(O)c(O)cc(O)c21`, the “activity change, negative = cytotoxic” value was -4.53%.

As for `CCOC(=O)/C=C/C(=O)OCC`, the “activity change, negative = cytotoxic” value is -5.92%.

For the compound `CCCCCCCC/C=C\CCCCCCCCO`, the “activity change, negative = cytotoxic” value was 0.966%.

On to `O=C1Cc2cc(Cl)ccc2N1`, for which the “activity change, negative = cytotoxic” value was -3.92% [at 35.3 µM].

As to `CC(C)COCC(CN(Cc1ccccc1)c1ccccc1)N1CCCC1` (stereo not drawn), the Potency was 23.9 µM (active).

For `C=CC(=O)[O-].C=CC(=O)[O-].[Zn+2]`, the “activity change, negative = cytotoxic” value was 7.44%.

Take `O=C(O)c1cccc(-c2noc(-c3ccccc3F)n2)c1`: the “activity change, negative = cytotoxic” value is 3.31% [at 35.3 µM].

In the case of `O=c1[nH]c2ccc(Cl)cc2o1`, the “activity change, negative = cytotoxic” value is 1.78%.

`CCc1ccccc1`: the “activity change, negative = cytotoxic” value was 1.74%.

Turning to `CCC(C)COC(C)=O` (stereo not drawn), the “activity change, negative = cytotoxic” value was 1.64%.

Consider `C=C(C)[C@@H]1CCC2=CCC[C@@H](C)[C@]2(C)C1`, for which the “activity change, negative = cytotoxic” value is 0.0657%.

In the case of `O=C(Cn1ccnc1[N+](=O)[O-])NCCO`, the “activity change, negative = cytotoxic” value is 1.06% [at 35.3 µM].

As for `C[C@@H]1CN(CCCn2c3ccccc3c3ccccc32)C[C@H](C)N1`, the Potency is 23.9 µM (active).

As for `O=C(/C=C/c1ccccc1)OCCc1ccccc1`, the “activity change, negative = cytotoxic” value is -12%.

`CCCCN1CCCC1C(=O)Nc1c(C)cc(C)cc1C` (stereo not drawn): the “activity change, negative = cytotoxic” value was -4.74% [at 35.3 µM].

For `Cc1ccc(C(C)(C)O)cc1`, the “activity change, negative = cytotoxic” value is 0.44%.

Take `CCCCN(CCCC)C(C(N)=O)c1ccc(OC)cc1` (stereo not drawn): the “activity change, negative = cytotoxic” value is -0.467% [at 35.3 µM].

Turning to `CCCCN(CCN(CCCC)C(=O)N1CCOCC1)C(=O)N1CCOCC1`, the “activity change, negative = cytotoxic” value is -10.3% [at 35.3 µM].

Regarding `CC1CC(OC(=O)C(O)c2ccccc2)CC(C)(C)N1C` (stereo not drawn), the “activity change, negative = cytotoxic” value was 0.0816% [at 35.3 µM].

Turning to `OCCN1CCN(CCCN2c3ccccc3Sc3ccc(Cl)cc32)CC1`, the Potency was 23.9 µM (active).

`CCCCCC[C@@H](O)C/C=C\CCCCCCCC(=O)OCC(O)CO` (stereo partly drawn): the “activity change, negative = cytotoxic” value is 4.54%.
